The source made the active and inactive calls.
Experiments:
[1] = binders of probe aFSTL3 on microarray, primary screen, stem cell growth factor project, biochemical, small-molecule microarray, fluorescence 635/667 (AID 1064); conditions: higher = more signal;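 note: measures binding of the biotinylated anti-FSTL3 antibody to printed compounds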
[2] = binders from COS7 lysate, DM2A8 probe, primary screen, torsin A project, cell lysate, small-molecule microarray, fluorescence 635/667 (AID 1065); conditions: higher = more signal, COS7 lysate expressing mutant human TOR1A
[3] = binders of probe aFGF2 on microarray, primary screen, stem cell growth factor project, biochemical, small-molecule microarray, fluorescence 635/667 (AID 1067); conditions: higher = more signal;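 note: measures binding of biotinylated aFGF2 protein to printed compounds on slides; z-score merges feature fluorescence and signal-to-noise across triplicate slides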
[4] = binders of probe aFGF10 on microarray, primary screen, stem cell growth factor project, biochemical, small-molecule microarray, fluorescence 635/667 (AID 1071); conditions: higher = more signal;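 note: score merges 667 nm spot intensity and signal to noise from triplicate slides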
[5] = biological target: Neurogenic locus notch homolog protein 2 (Homo sapiens) (UniProt Q04721); experiment: Notch2 binders on small-molecule microarrays, primary screen, biochemical, small-molecule microarray, 635 nm fluorescence, stem cell growth factors (AID 1073); conditions: Notch2 binding, higher = more signal
[6] = biological target: Pro-neuregulin-1, membrane-bound isoform (Homo sapiens) (UniProt Q02297); experiment: NRG1 binders on small-molecule microarrays, primary screen, psychiatric disease protein project, biochemical, small-molecule microarray, fluorescence 635/667 (AID 1075); conditions: NRG1 binding, 635 nm fluorescence, higher = more signal;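 note: score combines 667 nm spot fluorescence with signal to noise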
[7] = system: Neuregulin-1 EGF-like domain; experiment: binders of neuregulin-1 EGF-like domain, primary screen, biochemical, small-molecule microarray, 635 nm fluorescence (AID 1081); conditions: small-molecule microarray binding, higher = more signal;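 note: binding of the protein to compounds printed on small-molecule microarray slides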
[8] = FRG1 promoter luciferase signal modulators, primary screen, FRG1 inhibition for FSHD, cell-based, C2C12 myotubes, firefly/Renilla luciferase, luminescence (AID 1084); conditions: higher = more signal, called active from +8 up or from −8 down
[9] = binders of probe aFST on microarray, primary screen, stem cell growth factor project, biochemical, small-molecule microarray, fluorescence 635/667 (AID 1086); conditions: higher = more signal;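 note: score merges 667 nm fluorescence with signal-to-noise of each printed compound spot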
[10] = binders of probe aHhip on microarray, primary screen, stem cell growth factor project, biochemical, small-molecule microarray, fluorescence 635/667 (AID 1087); conditions: higher = more signal;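 note: score merges spot fluorescence at 667nm with spot signal to noise ratio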
[11] = system: PRMT1 (protein arginine N-methyltransferase 1); experiment: PRMT1 binders on small-molecule microarrays, primary screen, biochemical, small-molecule microarray, 635 nm fluorescence (AID 1088); conditions: small-molecule microarray binding, higher = more signal;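 note: binding of Prmt1 protein to compounds spotted on small-molecule microarray slides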
[12] = yeast growth modulation, basal conditions, primary screen, YJM789 clinical isolate, OD600, 24 h (AID 1089);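 note: growth of clinical yeast isolate S. cerevisiae YJM 789 seeded 1000 cells per well; test concentration not given here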; conditions: S. cerevisiae YJM789 growth, higher = more signal, called active from +8 up or from −8 down
[13] = fission yeast growth modulation, primary screen, strain 972, OD600, 24 h, no modulator (AID 1090);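 note: basal condition with compound alone and no growth modifier present; test concentration not given here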; conditions: S. pombe 972 growth, higher = more signal, called active from +8 up or from −8 down
[14] = S. cerevisiae growth modulation with rapamycin, primary screen, strain BY4716, OD600, 96 h (AID 1091); conditions: higher = more signal, called active from +8 up or from −8 down; note: test concentration not given here
[15] = biological target: Torsin-1A-interacting protein 2 (Homo sapiens) (UniProt Q8NFQ8); experiment: LULL1 binders on small-molecule microarray, primary screen, cell lysate, human LULL1 lysate, 635/667 nm fluorescence (AID 1092); conditions: hLULL1 lysate binding, 635 nm fluorescence, higher = more signal;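 note: probe is lysate of COS7 cells overexpressing human LULL1; score merges per-feature 667 nm fluorescence with signal-to-noise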
[16] = E. coli growth modulation, two-sided OD650, primary screen, E. coli filamentation project, strain DRC41, 24 h (AID 1093); conditions: OD650, 24 h, higher = more signal, called active from +8 up or from −8 down;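 note: MC1000 strain lacking acrAB efflux and sulA so SOS filamentation is blocked; test concentration not given here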
[17] = small-molecule microarray binders of probe aLefty2, primary screen, biochemical, biotinylated probe, 635/667 nm fluorescence (AID 1094); conditions: higher = more signal;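 note: score merges spot fluorescence near 667 nm with spot signal-to-noise ratio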
[18] = system: Noggin (protein binding on small-molecule microarray); experiment: Noggin binders on small-molecule microarray, primary screen, biochemical, 635/667 nm fluorescence (AID 1095); conditions: 635 nm fluorescence, higher = more signal;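 note: score merges 667 nm feature fluorescence with signal to noise over triplicate slides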
[19] = biological target: Neurogenic locus notch homolog protein 3 (Homo sapiens) (UniProt Q9UM47); experiment: NOTCH3 binders on small-molecule microarray, primary screen, biochemical, 635/667 nm fluorescence (AID 1096); conditions: NOTCH3 binding, 635 nm fluorescence, higher = more signal
[20] = small-molecule microarray binders of probe aEGFR, primary screen, biochemical, biotinylated probe, 635/667 nm fluorescence (AID 1097); conditions: higher = more signal;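 note: probe is a biotinylated anti-EGFR antibody binding compounds printed on slides; score combines fluorescence near 667 nm and signal to noise of each spot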

Sequence of Neurogenic locus notch homolog protein 2 (Homo sapiens) (Q04721 whole entry, looked up, canonical isoform): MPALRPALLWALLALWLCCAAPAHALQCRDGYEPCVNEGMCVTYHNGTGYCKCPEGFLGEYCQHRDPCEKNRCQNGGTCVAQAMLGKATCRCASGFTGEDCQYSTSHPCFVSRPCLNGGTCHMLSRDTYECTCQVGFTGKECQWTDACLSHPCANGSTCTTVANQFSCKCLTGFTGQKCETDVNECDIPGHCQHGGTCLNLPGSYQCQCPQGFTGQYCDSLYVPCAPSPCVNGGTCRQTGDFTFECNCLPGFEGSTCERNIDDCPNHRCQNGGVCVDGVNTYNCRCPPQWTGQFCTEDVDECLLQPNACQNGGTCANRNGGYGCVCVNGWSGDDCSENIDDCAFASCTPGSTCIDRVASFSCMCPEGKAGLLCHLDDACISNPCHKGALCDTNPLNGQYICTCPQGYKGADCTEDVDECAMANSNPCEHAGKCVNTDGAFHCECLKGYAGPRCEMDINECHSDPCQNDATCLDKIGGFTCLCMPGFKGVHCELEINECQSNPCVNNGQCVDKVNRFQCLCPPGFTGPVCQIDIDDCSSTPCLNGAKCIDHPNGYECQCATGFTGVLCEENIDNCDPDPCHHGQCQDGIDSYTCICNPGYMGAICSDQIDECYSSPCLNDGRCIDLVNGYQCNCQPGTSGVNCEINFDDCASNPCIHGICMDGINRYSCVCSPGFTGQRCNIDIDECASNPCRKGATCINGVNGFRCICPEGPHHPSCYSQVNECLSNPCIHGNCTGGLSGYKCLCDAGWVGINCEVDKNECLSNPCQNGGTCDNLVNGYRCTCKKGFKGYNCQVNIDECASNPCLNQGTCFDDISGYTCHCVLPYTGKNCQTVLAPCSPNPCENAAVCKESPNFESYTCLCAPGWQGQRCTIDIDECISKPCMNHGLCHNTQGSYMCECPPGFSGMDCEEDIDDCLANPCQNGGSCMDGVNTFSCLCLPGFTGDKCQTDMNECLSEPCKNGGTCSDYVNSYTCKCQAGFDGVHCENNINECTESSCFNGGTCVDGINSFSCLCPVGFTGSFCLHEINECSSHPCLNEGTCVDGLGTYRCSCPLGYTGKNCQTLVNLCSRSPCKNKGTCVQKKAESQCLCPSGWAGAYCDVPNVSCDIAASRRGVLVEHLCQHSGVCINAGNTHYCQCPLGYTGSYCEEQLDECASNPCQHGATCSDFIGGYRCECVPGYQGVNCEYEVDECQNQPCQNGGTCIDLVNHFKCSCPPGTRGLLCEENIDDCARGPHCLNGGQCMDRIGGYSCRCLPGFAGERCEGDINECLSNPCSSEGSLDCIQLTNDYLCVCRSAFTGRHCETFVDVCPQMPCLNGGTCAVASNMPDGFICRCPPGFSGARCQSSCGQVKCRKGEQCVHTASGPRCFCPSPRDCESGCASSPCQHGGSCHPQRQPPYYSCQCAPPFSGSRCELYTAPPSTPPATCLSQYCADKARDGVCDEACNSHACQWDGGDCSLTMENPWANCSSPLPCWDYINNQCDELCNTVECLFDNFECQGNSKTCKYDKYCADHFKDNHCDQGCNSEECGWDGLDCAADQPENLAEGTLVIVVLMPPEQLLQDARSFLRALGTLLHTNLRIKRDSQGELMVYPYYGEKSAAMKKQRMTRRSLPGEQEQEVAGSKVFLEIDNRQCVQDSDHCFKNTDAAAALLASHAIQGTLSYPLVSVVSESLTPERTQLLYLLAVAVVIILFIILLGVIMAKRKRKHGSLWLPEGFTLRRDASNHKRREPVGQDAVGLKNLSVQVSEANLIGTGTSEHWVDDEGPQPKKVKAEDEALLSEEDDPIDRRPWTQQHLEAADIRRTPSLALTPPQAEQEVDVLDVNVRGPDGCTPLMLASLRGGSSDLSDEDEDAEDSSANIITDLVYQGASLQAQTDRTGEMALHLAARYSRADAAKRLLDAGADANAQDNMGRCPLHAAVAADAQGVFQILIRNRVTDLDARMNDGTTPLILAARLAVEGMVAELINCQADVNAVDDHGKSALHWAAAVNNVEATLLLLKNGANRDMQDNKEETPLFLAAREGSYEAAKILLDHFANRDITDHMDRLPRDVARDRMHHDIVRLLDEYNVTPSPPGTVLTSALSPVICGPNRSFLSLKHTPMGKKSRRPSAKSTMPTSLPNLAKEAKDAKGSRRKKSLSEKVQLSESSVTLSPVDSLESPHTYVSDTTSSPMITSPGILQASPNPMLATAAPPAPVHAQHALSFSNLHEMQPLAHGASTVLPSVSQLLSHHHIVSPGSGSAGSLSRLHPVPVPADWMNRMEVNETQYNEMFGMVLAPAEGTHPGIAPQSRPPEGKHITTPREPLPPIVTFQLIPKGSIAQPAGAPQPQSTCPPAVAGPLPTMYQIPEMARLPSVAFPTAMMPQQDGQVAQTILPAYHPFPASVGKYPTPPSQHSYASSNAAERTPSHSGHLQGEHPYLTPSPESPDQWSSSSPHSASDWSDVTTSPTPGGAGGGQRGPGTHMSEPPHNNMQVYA
Sequence of Neurogenic locus notch homolog protein 3 (Homo sapiens) (Q9UM47 whole entry, looked up): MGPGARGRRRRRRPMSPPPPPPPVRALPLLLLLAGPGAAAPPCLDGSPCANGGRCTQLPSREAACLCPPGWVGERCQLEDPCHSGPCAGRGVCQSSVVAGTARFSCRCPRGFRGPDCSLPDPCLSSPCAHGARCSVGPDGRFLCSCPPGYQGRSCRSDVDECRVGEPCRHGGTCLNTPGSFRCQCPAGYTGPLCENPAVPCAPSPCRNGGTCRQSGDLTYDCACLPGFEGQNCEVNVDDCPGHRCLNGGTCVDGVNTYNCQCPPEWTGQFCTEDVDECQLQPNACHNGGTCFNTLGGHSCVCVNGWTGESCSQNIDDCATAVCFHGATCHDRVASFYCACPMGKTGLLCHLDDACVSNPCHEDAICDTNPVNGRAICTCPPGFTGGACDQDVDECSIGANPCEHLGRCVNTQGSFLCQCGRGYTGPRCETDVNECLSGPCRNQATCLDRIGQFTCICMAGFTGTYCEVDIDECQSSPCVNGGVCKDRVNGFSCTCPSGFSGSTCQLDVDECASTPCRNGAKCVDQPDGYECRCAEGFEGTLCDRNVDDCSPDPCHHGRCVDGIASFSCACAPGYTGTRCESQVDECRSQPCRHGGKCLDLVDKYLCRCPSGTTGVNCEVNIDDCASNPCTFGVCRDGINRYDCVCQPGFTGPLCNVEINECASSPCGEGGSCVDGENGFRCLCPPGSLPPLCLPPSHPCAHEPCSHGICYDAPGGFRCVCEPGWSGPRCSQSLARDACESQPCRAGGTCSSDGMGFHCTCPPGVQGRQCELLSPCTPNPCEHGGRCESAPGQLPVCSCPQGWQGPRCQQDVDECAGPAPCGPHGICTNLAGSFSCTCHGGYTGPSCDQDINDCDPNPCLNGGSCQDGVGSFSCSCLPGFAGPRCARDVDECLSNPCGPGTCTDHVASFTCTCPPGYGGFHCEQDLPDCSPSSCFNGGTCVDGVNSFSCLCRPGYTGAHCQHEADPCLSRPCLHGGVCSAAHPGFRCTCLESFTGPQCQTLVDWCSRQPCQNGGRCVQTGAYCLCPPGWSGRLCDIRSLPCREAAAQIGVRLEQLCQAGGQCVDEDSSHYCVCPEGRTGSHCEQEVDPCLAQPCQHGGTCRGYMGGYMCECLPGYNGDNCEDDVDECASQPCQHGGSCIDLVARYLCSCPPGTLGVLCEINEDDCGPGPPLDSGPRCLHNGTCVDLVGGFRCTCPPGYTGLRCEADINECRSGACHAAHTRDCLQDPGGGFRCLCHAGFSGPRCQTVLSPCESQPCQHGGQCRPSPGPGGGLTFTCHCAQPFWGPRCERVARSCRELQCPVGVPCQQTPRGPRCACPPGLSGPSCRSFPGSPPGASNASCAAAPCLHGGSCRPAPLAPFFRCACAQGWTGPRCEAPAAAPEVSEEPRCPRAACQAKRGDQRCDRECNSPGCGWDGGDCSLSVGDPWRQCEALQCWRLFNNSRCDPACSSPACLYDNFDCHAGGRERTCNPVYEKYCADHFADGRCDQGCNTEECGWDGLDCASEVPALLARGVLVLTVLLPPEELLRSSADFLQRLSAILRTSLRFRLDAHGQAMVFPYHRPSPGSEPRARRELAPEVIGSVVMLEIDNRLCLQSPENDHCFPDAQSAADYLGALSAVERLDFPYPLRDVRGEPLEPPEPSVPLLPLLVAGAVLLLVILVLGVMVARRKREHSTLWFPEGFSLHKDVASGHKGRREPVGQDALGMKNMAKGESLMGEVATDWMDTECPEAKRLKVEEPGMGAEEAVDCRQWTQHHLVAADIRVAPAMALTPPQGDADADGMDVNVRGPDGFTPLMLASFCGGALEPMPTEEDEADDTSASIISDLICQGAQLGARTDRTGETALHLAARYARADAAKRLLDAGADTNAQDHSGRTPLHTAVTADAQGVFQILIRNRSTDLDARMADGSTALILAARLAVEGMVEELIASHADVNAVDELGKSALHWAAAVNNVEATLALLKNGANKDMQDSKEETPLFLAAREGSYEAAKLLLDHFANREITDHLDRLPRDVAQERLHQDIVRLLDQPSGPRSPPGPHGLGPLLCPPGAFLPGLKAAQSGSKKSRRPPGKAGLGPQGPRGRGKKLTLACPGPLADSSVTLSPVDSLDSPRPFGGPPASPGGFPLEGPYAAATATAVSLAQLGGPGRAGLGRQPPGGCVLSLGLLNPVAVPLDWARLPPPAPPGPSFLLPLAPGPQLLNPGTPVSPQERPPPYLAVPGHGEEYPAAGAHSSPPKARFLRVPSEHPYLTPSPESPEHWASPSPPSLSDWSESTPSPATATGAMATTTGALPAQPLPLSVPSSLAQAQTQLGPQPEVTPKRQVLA

Structure (SMILES)	composite z-score [1]	composite z-score [2]	composite z-score [3]	composite z-score [4]	composite z-score [5]	composite z-score [6]	composite z-score [7]	z-score [8]	composite z-score [9]	composite z-score [10]	composite z-score [11]	z-score [12]	z-score [13]	z-score [14]	composite z-score [15]	z-score [16]	composite z-score [17]	composite z-score [18]	composite z-score [19]	composite z-score [20]
CCCC[C@@H]1C[C@H]1[C@@H](NC(=O)c1cccs1)c1ccc(Cl)cc1	0.521	-0.6	-0.141	-0.543	-1.45	-0.273	-0.669	0.902 (inactive)	-0.531	-0.0003	-0.117	-0.0596 (inactive)	0.806 (inactive)	0.413 (inactive)	0.795	-1 (inactive)	-0.168	-1.69	-1.73	-0.288
COCCOC(=O)N1C(=O)[C@@]2(c3cc(C#CCCO)ccc31)[C@H](c1ccc(O)cc1)N1[C@H](c3ccccc3)[C@H](c3ccccc3)OC(=O)[C@H]1[C@@H]2C(=O)Nc1nc2ccccc2s1	-0.243	0.184	0.0644	0.892	1.25	0.227	1.15	-0.205 (inactive)	0.293	-0.16	1.55	-0.123 (inactive)	-0.239 (inactive)	0.691 (inactive)	2.84	1.74 (inactive)	-0.0283	1.39	1.09	0.0082
C=C(COC)C(=O)CC[C@H](OC(=O)c1ccccc1-c1ccccc1C(=O)O)c1cccc(OCCO)c1	-0.102	1.15	-0.103	0.24	0.0421	1.66	1.37	-3.97 (inactive)	-0.25	-0.0296	1.54	-22.6 (active)	-20.5 (active)	-3.63 (inactive)	4.32	0.573 (inactive)	-0.195	2.09	0.985	0.0004
O=C1O[C@@H](c2ccccc2)[C@@H](c2ccccc2)N2[C@@H](c3ccc(O)cc3)[C@]3(C(=O)Nc4ccc(C#CC5(O)CCCCCC5)cc43)[C@@H](C(=O)Nc3nc4ccccc4s3)[C@H]12	-0.128	0.91	0.0759	0.814	1.49	1.16	0.994	-0.253 (inactive)	1.12	1.71	1.54	0.775 (inactive)	-0.399 (inactive)	1.06 (inactive)	2.56	2.03 (inactive)	0.718	1.26	1.07	0.267
C#C[C@H](O[Si](C#Cc1ccccc1)(C(C)C)C(C)C)c1ccccc1	-0.16	-0.232	-0.0956	0.125	-0.677	-0.328	-0.305	1.15 (inactive)	-0.649	-0.233	0.0132	-22.2 (active)	-20.1 (active)	-2.8 (inactive)	0.504	-0.227 (inactive)	-0.279	-0.251	-0.406	-0.25
CO[C@H]1COC(=O)CC=C[C@@H](C)COC(=O)[C@@H](C)NC(=O)CC=C[C@@H]1C	-1.1	2.24	-0.138	-0.248	-0.604	-0.907	-0.228	-1.88 (inactive)	0.219	0.0274	1.53	-3.75 (inactive)	-2.87 (inactive)	-2.71 (inactive)	-0.55	-0.288 (inactive)	-0.179	1.83	0.473	-0.0243
C=C(CCCC)/C(=C/C[C@@H](OC(=O)c1ccncc1)c1cccc(OCCO)c1)c1cc(C(=O)OC)ccc1OC	-0.0606	0.522	0.0211	0.291	0.535	1.38	1.26	9.67 (active)	0.223	0.0722	1.36	0.526 (inactive)	-1.17 (inactive)	0.289 (inactive)	0.48	1.27 (inactive)	-0.0102	1.37	1.04	0.0376
CCN1C(C)=C(C(=O)OC)[C@@H](c2ccccc2)N2C(=O)[C@@]3(C(=O)OC)O[C@@]12[C@@H]1C(=O)N(C)C(=O)[C@@H]13	-0.217	0.139	-0.0125	0.735	0.949	0.825	1.18	-1.36 (inactive)	0.264	-0.0994	0.962	-0.444 (inactive)	-0.76 (inactive)	1.74 (inactive)	1.44	-0.0517 (inactive)	-0.122	0.584	0.333	0.0692
O=C(CS)NCCCCCNC(=O)[C@H]1C[C@H]2C(=O)N3CCC[C@H]3C(=O)N2[C@H]1c1ccc(O)cc1	0.305	0.0424	-0.0363	-0.267	-0.231	0.873	1.25	0.393 (inactive)	-0.339	0.0274	-0.183	-0.0414 (inactive)	-1.25 (inactive)	0.0236 (inactive)	0.0874	1.62 (inactive)	-0.0961	0.0529	-1.17	-0.184
COC(=O)C1=C(C)N(Cc2ccccc2)c2c(C(=O)OC)c(C(=O)OC)c(C(=O)OC)c(=O)n2[C@@H]1c1ccccc1	-0.274	0.657	-0.0181	0.282	0.898	0.289	0.721	0.365 (inactive)	0.224	-0.0994	0.269	-0.677 (inactive)	-1.75 (inactive)	-0.389 (inactive)	0.309	0.535 (inactive)	-0.195	0.433	0.699	-0.065
C=C(CCCC)/C(=C/C[C@H](OC(=O)c1ccncc1)c1cccc(OCCO)c1)c1cc(C(=O)OC)ccc1OC	-0.195	0.422	0.0346	1.05	-0.0883	0.0742	0.952	5.01 (inactive)	0.104	0.0854	1.4	0.15 (inactive)	-0.323 (inactive)	2.82 (inactive)	1.23	1.94 (inactive)	-0.174	1.08	0.966	-0.112

Reference: PubChem BioAssay
